An excerpt weighted towards active compounds, which were near 3.6% of everything screened.
Bead autofluor: compound fluorescence in toxin protease inhibitor counterscreen; compound autofluorescence counterscreen, microsphere flow cytometry; stronger effect = higher value; fluorescence intensity (test concentration not listed); 360,000 tested, 3.1% active; in the data active means fluorescence intensity above about 16000; inconclusive means no clear call, values can overlap the other calls
MazF activator: activators of E. coli MazEF toxin-antitoxin RNase, primary screen, biochemical, fluorescence, uHTS. FAM/BHQ RNA-DNA oligo cleavage fluorescence, 5 h. activation, % at 20 µM. 350,000 tested, 0.32% active; in the data active means activation above about 50%
BoNT F protease: BoNT/F light chain protease inhibitors, primary screen, biochemical, flow cytometry, MLPCN library. Multiplex microsphere protease cleavage assay. inhibition, % at 10 µM. 360,000 tested, 0.22% active. Botulinum neurotoxin type F light chain protease (Clostridium botulinum); in the data active means inhibition above about 35%, passing the limit was not always enough; inconclusive means no clear call, values can overlap the other calls; further: plate controls were buffer without enzyme for full effect and enzyme alone for no effect
Anthrax LF prot: Bacillus anthracis LF protease inhibitors, primary screen, biochemical, multiplex microsphere, MLPCN library | multiplex microsphere protease cleavage assay | Lethal factor (Bacillus anthracis), P15917 | inhibition, % at 10 µM | 360,000 tested, 0.12% active | AID 588501, 2011; further: plate controls were buffer without enzyme for full effect and enzyme alone for no effect
BoNT-A LC inh2: BoNT/A light chain protease inhibitors, primary screen, biochemical, flow cytometry, MLPCN library | Botulinum neurotoxin type A light chain protease (Clostridium botulinum A str. ATCC 3502) | multiplex microsphere protease substrate cleavage | 360,000 tested, 0.17% active | inhibition, % at 10 µM | AID 588499, 2011; further: plate controls were buffer without enzyme for full effect and enzyme alone for no effect
* marks the source's active call; other numbers are inactive results; ? = inconclusive; . = not tested or not shown. Unless noted, no stated cut-off is given here; in the data, active means inhibition above about 30%; inconclusive means no clear call, values can overlap the other calls; inactive means below that.

SMILES	Bead autofluor	MazF activator	BoNT F protease	Anthrax LF prot	BoNT-A LC inh2
O=C(CNCC1CCCO1)Nc1ccccc1N1CCOCC1 (stereo not given)	22897*	-5	1	0	1
O=C(c1cccs1)N1CCCc2ccccc21	11369	-12	2	-2	0
C[C@@H]1CN([C@@H](C)CO)C(=O)CCCn2nncc2CO[C@@H]1CN(C)S(=O)(=O)c1ccc(Oc2ccccc2)nc1	3227	3	-1	4	0
CC(C)(C)NC(=O)CN(C(=O)CCN1CCCc2ccccc21)C(C)(C)C	20626*	10	-6	6	13
COc1ccc(N(CC(=O)Nc2cccc(C(C)=O)c2)S(=O)(=O)c2ccc(NC(C)=O)cc2)cc1	3664	-4	13	-4	-5
O=C(CCN1C(=O)/C(=C/C=C/c2ccccc2)SC1=S)Nc1nc2ccccc2s1	2563	-23	20	28	56*
OC(c1ccccc1)c1cccnc1 (stereo not given)	10157	2	1	-1	0
O=C(OCCNC(=O)c1cc2ccccc2oc1=O)c1cccnc1	9795	1	6	5	-1
c1ccc(-c2ccc3ncccc3n2)cc1	4506	.	1	7	0
CC1Cc2ccccc2N1C(=O)COC(=O)c1cccnc1Cl (stereo not given)	16252*	6	2	-2	?
O=C(Nc1ccnn1C1CCN(C/C=C/c2ccccc2)CC1)C1CCCC1	6255	-7	3	-1	2
O=C(CCC(=O)OCC(=O)c1cccc([N+](=O)[O-])c1)Nc1ccccc1Cl	25045*	5	-7	-2	-4
COc1cc(OC)cc(C(=O)N2CCN(C3CCCCC3)CC2)c1	3788	2	5	-3	-1
CCN1CCN(Cc2c(O)ccc3c2O/C(=C\C=C\c2ccccc2)C3=O)CC1	2071	-100	5	12	35*
Cc1cc([N+](=O)[O-])nn1Cc1c(F)c(F)c(F)c(F)c1F	18842*	2	14	-16	10
Nc1ccc(SCc2cccnc2)cc1	3098	12	-41	6	0
CC(C)C(NC(=O)c1cccs1)C(=O)NC1=NCCS1 (stereo not given)	21605*	15	3	-1	?
CCn1c(SCC(=O)N2CCN(c3ccc(F)cc3)CC2)nnc1-c1ccncc1	20103*	-4	-4	1	-2
O=C(COC(=O)c1cc(S(=O)(=O)N2CCCC2)ccc1O)NCCc1ccccc1	5321	6	-6	1	3
COc1cccc(-c2cc(C(=O)Nc3c(C)nn(Cc4ccccc4C)c3C)no2)c1	19715*	2	4	0	4
CC(C)CCN(C(=O)C1CSC2(C)CCC(=O)N12)c1c(N)n(Cc2ccccc2)c(=O)[nH]c1=O (stereo not given)	?	6	3	0	1
COc1ccccc1CCC(=O)Nc1ccc2c(c1)c(=O)n(C)n2Cc1cccc(C(F)(F)F)c1	2972	.	2	-4	0
CC(C)[C@H](NC(=O)c1c(F)cccc1F)C(=O)OCC(=O)NC(=O)NC1CCCC1	5361	5	-6	-2	1
CS(=O)(=O)N(Cc1ccco1)Cc1ccccc1Cl	20334*	-2	-1	1	?
COc1cccc(NC(=O)CN(C)C(=O)c2ccc3ccccc3c2)c1	23982*	2	-5	0	-2
SMILES	Bead autofluor	MazF activator	BoNT F protease	Anthrax LF prot	BoNT-A LC inh2
COc1cccc(C2=NO[C@@H]3C(=O)N(c4ccc5c(c4)OCCO5)C(=O)[C@H]23)c1OC	20829*	-6	6	0	4
Cc1ccc2nc(NC(=O)COC(=O)c3ccc(Br)o3)sc2c1	3653	0	11	-3	0
Cc1ccccc1-c1nc(CN2CCC(C(=O)NCc3ccco3)CC2)c(C)o1	21224*	13	1	-6	2
Cc1cc(SCC(=O)N/N=C/c2ccc(O)c(O)c2O)c(C)cc1Br	22001*	-10	-1	0	3
O=C(NCc1cccs1)C1CCCN1S(=O)(=O)c1ccccc1F (stereo not given)	19819*	-5	0	-3	?
Cc1ccc([N+](=O)[O-])cc1N=Cc1ccc(Br)s1	20554*	-3	2	-5	0
CCSc1nnc(NC(=O)C(C)C)s1	4302	-1	1	0	-1

Screens: PubChem BioAssay, several laboratories
